Records with an inconclusive call do not appear. The source made the active and inactive calls. Unless noted, calls follow the shape of the dose curve; as a rule, active = well fitted curve in the direction sought with a large enough effect; inconclusive = small, poorly fitted or top-dose-only effect, or another doubt; inactive = no such curve, though single readings can be large; an effect the other way counts as inactive or inconclusive.
Columns and labels:
[1] = Cell Viability - LYMP2-001 (AID 921);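 also: series mostly up to about 92 µM; 0% = DMSO only and full inhibition = tetraoctylammonium bromide control wells; nearly all actives have a fitted effect of over 70% in size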
Summary of the method: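 Steps: seed 2500 lymphoblastoid cells/well; 5 hr, 37 C; add compound; 24 hr, 37 C; CellTiter-Glo reagent, 30 min room temperature; read luminescence. Concentration-response modeled by Hill equation for AC50.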

[2] = MultiTox-Fluor Cytotoxicity Assay - LYMP1-001 - Dead Cells (AID 946);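 also: 0% = DMSO and 100% = tetraoctylammonium bromide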
Summary of the method: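 AC50 from Hill fit of concentration-response; data normalized to DMSO (basal) and 15 uM tetraoctylammonium bromide (100%). LYMP1-001 lymphoblastoid cells, 2500/well, 16 hr compound at 37 C; dead-cell protease fluorescence, Ex/Em 485/520.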

[3] = MultiTox-Fluor Cytotoxicity Assay - LYMP1-001 - Live Cells (AID 947);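 also: 0% = DMSO only and full inhibition = tetraoctylammonium bromide control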
[4] = Cell Viability - LYMP1-002 - Assay at 16 hr (AID 948);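 also: 0% = DMSO alone and full effect = 92 µM tetraoctylammonium bromide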
Summary of the method: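 Seed 2500 LYMP1-002 cells per well in complete medium and hold 5 hr at 37 C. Add compound across a concentration series and incubate 16 hr at 37 C. Add CellTiter-Glo, wait 30 min at room temperature, read luminescence.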

[5] = MultiTox-Fluor Cytotoxicity Assay - LYMP1-003 - Dead Cells (AID 961);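 also: 0% = DMSO and 100% = tetraoctylammonium bromide; nearly all actives have a fitted effect of over 70% in size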
Summary of the method: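 Human lymphoblastoid LYMP1-003 cells (2500/well) were treated with compounds for 16 hr at 37 C in complete medium. Dead-cell protease release was read by bis-AAF-R110 fluorescence (Ex/Em 485/520). AC50 came from Hill fits, normalized to DMSO and 15 uM tetraoctylammonium bromide.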

[6] = MultiTox-Fluor Cytotoxicity Assay - LYMP1-003 - Live Cells (AID 962);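 also: 0% = DMSO only and full loss = 92 µM tetraoctylammonium bromide; cytotoxic hits lower the live-cell protease signal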
Summary of the method: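 qHTS, 1536-well; 2500 cells/well LYMP1-003; 5 hr 37 C settle; cpd 16 hr 37 C; MultiTox-Fluor reagent 60 min RT; live-cell protease fluor. 405/510; Hill-fit AC50; tetraoctylammonium bromide pos. ctrl.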

[7] = Cell Viability - LYMP1-003 - Assay at 24 hr (AID 963);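 also: plate controls were DMSO only for no effect and tetraoctylammonium bromide positive control for full effect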
Summary of the method: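 Cells seeded at 2500/well, 5 hr at 37 C; compounds added; 24 hr at 37 C; CellTiter-Glo added, 30 min room temperature; luminescence read. Decrease in ATP taken as cytotoxicity, AC50 from Hill modelling.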

[8] = Cell Viability - LYMP2-013 (AID 970);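 also: series mostly up to about 92 µM; 0% = DMSO only and full inhibition = tetraoctylammonium bromide control; nearly all actives have a fitted effect of over 55% in size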
Summary of the method: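 qHTS; 2500 lymphoblastoid cells/well; 5 hr 37 C settle; cpd 24 hr 37 C; CellTiter-Glo, 30 min RT; luminescence. AC50 = Hill fit.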

[9] = Cell Viability - LYMP2-015 (AID 971);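 also: 0% = DMSO only and full effect = 92 µM tetraoctylammonium bromide; nearly all actives have a fitted effect of over 55% in size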
Summary of the method: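 Luminescent ATP read-out (CellTiter-Glo) served as the viability measure after lymphoblastoid cells were exposed to compounds for 24 hours at 37 C. Concentration-response data were fitted with the Hill equation to give AC50.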

[10] = Cell Viability - LYMP2-019 (AID 973);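 also: 0% = DMSO alone and full effect = 92 µM tetraoctylammonium bromide; nearly all actives have a fitted effect of over 55% in size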
Summary of the method: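 Luminescent ATP read-out (CellTiter-Glo, 30 min room temperature) served as the viability measure after 24 hr treatment of lymphoblastoid cells at 37 C. Concentration-response data were fitted to the Hill equation for AC50.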

[11] = Cell Viability - LYMP2-023 (AID 975);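 also: cellular ATP measured by luciferase luminescence as viability proxy; series mostly up to about 92 µM; plate controls were DMSO only for no effect and 92 µM tetraoctylammonium bromide control for full effect; nearly all actives have a fitted effect of over 55% in size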
Summary of the method: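 2500 cells/well, 5 hr 37 C; cpd 24 hr 37 C; CellTiter-Glo, 30 min RT; luminescence. qHTS conc-response, Hill fit -> AC50. Pos ctrl tetraoctylammonium bromide.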

[12] = Cell Viability - LYMP2-025 (AID 976);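 also: series mostly up to about 92 µM; plate controls were DMSO only for no effect and tetraoctylammonium bromide control for full effect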
Summary of the method: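 Seed 2500 LYMP2-025 cells/well; 5 hr at 37 C; add compound; 24 hr at 37 C; add CellTiter-Glo; 30 min RT; read luminescence. AC50 from Hill-modelled concentration-response.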

[13] = Cell Viability - LYMP2-002 (AID 977);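 also: series mostly up to about 92 µM; compound exposure lasted 24 h at 37 °C; plate controls were DMSO only for no effect and 92 µM tetraoctylammonium bromide for full effect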
Summary of the method: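 Human lymphoblastoid LYMP2-002 cells, 2500 per well, exposed to compounds for 24 h at 37 C in complete medium; viability read as intracellular ATP by CellTiter-Glo luminescence, AC50 from Hill fits.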

[14] = Cell Viability - LYMP2-006 (AID 978); also: series mostly up to about 92 µM; % is scaled to controls: 0 for no effect and ±100 for the full control effect; nearly all actives have a fitted effect of over 60% in size
Summary of the method: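 Cells are seeded at 2500 per well and rested 5 hr at 37 C. Compounds are added across a concentration series for 24 hr at 37 C, after which ATP is quantified by luciferase luminescence.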

[15] = Cell Viability - LYMP2-008 (AID 980); also: % is scaled to controls: 0 for no effect and ±100 for the full control effect; nearly all actives have a fitted effect of over 60% in size
Summary of the method: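 qHTS, human lymphoblastoid line, 2500 cells/well; 5 hr preincubation, 24 hr compound, 37 C. CellTiter-Glo ATP luminescence. AC50 via Hill equation. Tetraoctylammonium bromide positive control.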

[16] = Cell Viability - LYMP2-010 (AID 981)
Summary of the method: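 Luminescent ATP signal (CellTiter-Glo) served as the viability read-out. Cells of the human lymphoblastoid line were treated with compound over a concentration range for 24 hours at 37 C, and AC50 values came from Hill-equation modeling.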

[17] = qHTS assay for small molecule antagonists of the retinoid-related orphan receptor gamma (ROR-gamma) signaling pathway - cell viability counter screen (AID 720652; active = well fitted curve in the direction sought with a large enough effect in the repeat runs; an effect the other way counts as inactive or inconclusive;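 also: series mostly up to about 92 µM; compound exposure lasted 16 hr before ATP read; % is scaled to controls: 0 for no effect and ±100 for the full control effect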)
Summary of the method: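 Luminescence from CellTiter-Glo after 30 min at room temperature reported cellular ATP as the cytotoxicity measure. Cells were the CHO reporter line with doxycycline-induced ROR-gamma expression, exposed to compound for 16 hr at 37 C.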

[18] = qHTS assay for small molecule agonists of the antioxidant response element (ARE) signaling pathway measured by Nrf2-dependant transcriptional activity - cell viability counter screen (AID 720653; active = well fitted curve in the direction sought with a large enough effect in the repeat runs; an effect the other way counts as inactive or inconclusive; also: % is scaled to controls: 0 for no effect and ±100 for the full control effect); conditions: ARE-bla HepG2 viability, CellTiter-Glo ATP luminescence, 16 h; max response: stronger effect = lower value
Summary of the method: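 ARE-bla HepG2 cells treated with compounds for 16 h at 37C; this counter screen measures viability as intracellular ATP by CellTiter-Glo luminescence after 30 min at room temperature.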

[19] = qHTS assay for cell viability of the p53RE-bla HCT-116 cell line (AID 743292)
Summary of the method: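 Luminescent ATP quantitation (CellTiter-Glo) served as the viability read-out; reagent was added after 16 h compound exposure at 37 C and read after 30 min at room temperature. Cells: p53RE-bla HCT-116, 4,000 per well.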

[20] = qHTS assay for small molecule activators of the human pregnane X receptor (PXR) signaling pathway (AID 720659; call rule not given here; also: 0% is about no effect)

CC(C)(c1ccc(OCC2CO2)cc1)c1ccc(OCC2CO2)cc1 (stereo not given)
inactive: outcome [1] | Potency [2] | outcome [3] | outcome [4] | Potency [5] | outcome [6] | outcome [7] | outcome [8] | outcome [9] | outcome [10] | outcome [11] | outcome [12] | outcome [13] | outcome [14] | outcome [15] | Potency [16] | outcome [17] | max response [18] -3.1% | outcome [19] | outcome [20]
